# Measurements from PubChem BioAssay AID977630 (Broad Institute, 2014).
# The campaign covered roughly 1,600 compounds. Fewer than 10 were called active. Inconclusive results (about 48%) are left out.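 The calls were made as follows: active = Normal-ribosome green reporter loss at least double humanized-ribosome red reporter loss, with overall culture growth inhibition under a set limit; inconclusive = no clear call, values can overlap the other calls; inactive = the rest.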 These entries were drawn from the full list. Measured potencies and affinities stand elsewhere.
# Test: E. coli growth inhibition, wild-type GFP versus H38 humanized RFP strain – H38 mutant RFP vs wild-type GFP, cherry-pick, dose response (AID 977630)
# Conditions: mixed culture, 24 h; series mostly up to 50 µM; activity change, negative = inhibition: at the top concentration
row,SMILES,"activity change, negative = inhibition"
1,COc1ccccc1-c1noc2ncnc(Nc3cccc(C)c3C)c12,-12.6 (inactive)
2,Cc1ccc([N+](=O)[O-])c(OCCn2cnc3ccccc32)c1,-3.1 (inactive)
3,Cc1cc2nc(SCC(=O)O)nc(C)c2cc1C,-1.89 (inactive)
4,COc1ccc(CN2C(=O)CC(Cc3cc(C)cc(C)c3)C2=O)cc1OC (stereo unspecified),-9.75 (inactive)
5,O=C(CN(c1ccc(F)cc1)S(=O)(=O)c1ccccc1)Nc1ccccc1C(=O)O,-16.1 (inactive)
6,COc1ccc(OC)c(-c2nn(-c3ccccc3)cc2C(=O)N2CCc3ccccc3C2)c1,-1.81 (inactive)
7,CN(C)c1ccc(-c2nnn(CC(=O)Nc3ccccc3N3CCOCC3)n2)cc1,-7.73 (inactive)
8,CC(CCc1ccccc1)NC(=O)CCC1CCCC1 (stereo unspecified),-14.9 (inactive)
9,COc1ccc(-c2nc(C3CCCCC3)no2)cc1OC,-8.9 (inactive)
10,CCC1(C(=O)OC)CCc2c(cc(OC)c3ccccc23)C1=O (stereo unspecified),-1.7 (inactive)
11,CN(Cc1c(F)cccc1Cl)C(=O)c1ccc(NS(=O)(=O)c2ccc3[nH]c(=O)[nH]c3c2)cc1,1.93 (inactive)
12,Nc1ccc(C(=O)Nc2ccc3nc(-c4ccncc4)[nH]c3c2)cc1,-4.86 (inactive)
13,Cc1ccccc1Nc1c(-c2cccnc2)nc2ccc(Br)cn12,3.56 (inactive)
14,CN(C)S(=O)(=O)c1cccc(C(=O)Nc2ccc(C(=O)Nc3cccc(S(N)(=O)=O)c3)cc2)c1,-13.6 (inactive)
15,CCN(CC)c1nc(Oc2ccc(C(=O)OC)cc2)nc(N2CCOCC2)n1,-10.1 (inactive)
16,Cc1nc2ncnn2c(N2CCC(C(=O)NC3CCCC3)CC2)c1Cc1ccccc1,-8.17 (inactive)
17,CCN(CC(=O)Nc1cccc(S(=O)(=O)N2CCCC2)c1)CC(=O)Nc1ccccc1OC,-16.9 (inactive)
18,COCc1nnc(NC(=O)c2ccc(S(=O)(=O)N3CCCC3)cc2)o1,-9.48 (inactive)
19,Cc1cccc(N2Cc3ccc(Br)cc3C2)c1,0.636 (inactive)
20,CCN(CC)S(=O)(=O)c1ccc(N2CCCC2)c(NC(=O)c2ccccc2OC)c1,-11 (inactive)
21,O=C(Nc1ccc(Nc2ccccc2)cc1)c1ccc(F)cc1,-19.7 (inactive)
22,Fc1ccc(Br)cc1SCCc1ccncc1,-5.72 (inactive)

row,SMILES,"activity change, negative = inhibition"
1,CCOC(=O)c1ccc(NC(=O)c2ccc(OC(C)C)c(OC)c2)cc1,-13.1 (inactive)
2,COc1cccc(NC2=Nc3cccc4cccc2c34)c1,0.034 (inactive)
3,CS(=O)(=O)N(CC(=O)N1CCc2ccccc2C1)c1cccc(Br)c1,-7.69 (inactive)
4,CC1Cc2cc(S(=O)(=O)N3CCN(c4cccc(Cl)c4)CC3)ccc2N1C(=O)C1CC1 (stereo unspecified),-7.78 (inactive)
5,Cn1c(=O)c2c(ncn2CC(O)CNc2ccc(F)cc2)n(C)c1=O (stereo unspecified),-2.9 (inactive)
6,O=C(NCCCN1CCOCC1)c1sc2cc([N+](=O)[O-])ccc2c1Cl,-0.6 (inactive)
7,CN1OC[C@@H]2CN(C(=O)c3ccco3)[C@H](c3ccc(-c4ccc(C#N)cc4)cc3)C[C@@H]21,-0.137 (inactive)
8,COCC#Cc1ccc2c(c1)O[C@@H](CN(C)S(=O)(=O)c1cccc(F)c1)[C@@H](C)CN([C@H](C)CO)S2(=O)=O,-17.1 (inactive)
9,O=C(CSCc1cnn(-c2ccccc2)c1-n1cccc1)NCc1cccnc1,4.83 (inactive)
10,CCOC(=O)C1NN=C(C(=O)c2ccccc2)C1c1ccc(OC)cc1 (stereo unspecified),-0.226 (inactive)
11,CN1CCN(C(=O)c2cc3nc(-c4ccco4)cc(C(F)(F)F)n3n2)CC1,4.79 (inactive)
12,Cc1cccc(CN2C(=O)c3ccccc3Sc3ccc(C(=O)NCCN4CCOCC4)cc32)c1,-9.56 (inactive)
13,S=c1nc(-c2cccc(Br)c2)[nH][nH]1,-17 (inactive)
14,O=C(Cc1ccc(Br)cc1)Nc1cccc(-c2cn3c(n2)SCC3)c1,-13.7 (inactive)
15,Cc1cc(SCC(=O)c2cccs2)n2nc(C)c(-c3ccc(Cl)cc3)c2n1,-3.99 (inactive)
16,CC(C)[C@@H]1CC[C@@H](C)C[C@H]1O,44.4 (inactive)
17,COc1ccc(-c2cc(C(=O)O)nc3ccc4ccccc4c23)cc1OC,-15.7 (inactive)
18,COc1ccc(C(=O)COc2ccc(F)cc2)c(O)c1,3.67 (inactive)
19,O=C(O)CC1(CC(=O)Nc2ccc3sccc3c2)CCCCC1,-2.25 (inactive)
20,CCOC(=O)C(CC)Sc1cc(C)nc2ccc(OC)cc12 (stereo unspecified),-17.8 (inactive)
21,O=C(NC1CCCCC1)C(c1cccc2ccccc12)n1c(=O)c(-c2ccco2)nc2ccccc21 (stereo unspecified),-2.93 (inactive)
22,COc1cc(CC(=O)Nc2nc(C)cs2)cc(OC)c1OC,-5.62 (inactive)

row,SMILES,"activity change, negative = inhibition"
1,Cc1cc(NC(=O)c2sc(Nc3ccc(F)c(Cl)c3)nc2N)no1,9.52 (inactive)
2,COc1cc(OC)cc(-c2nc3ccccc3c(=O)n2OC(=O)c2ccc(C)c(C)c2)c1,10.3 (inactive)
3,Cn1ccc2cc(-c3ccc4ncnc(NCc5cccs5)c4c3)ccc21,-14.3 (inactive)
4,Fc1ccccc1C1CCN(Cc2nc(CC3CC3)no2)C1 (stereo unspecified),0.528 (inactive)
5,O=C(COc1ccc(Br)cc1)Nc1ccc(C(=O)Nc2ccccc2C(=O)O)cc1,-23.1 (inactive)
6,C#CCOc1nc(Nc2cccc([N+](=O)[O-])c2)nc(OCC#C)n1,-4.34 (inactive)
7,OC(COc1ccc(Cl)cc1)CN1CCN(c2ccccn2)CC1 (stereo unspecified),-7.68 (inactive)
8,Cc1nn(-c2ccc(N3CCCCC3)nn2)c(C)c1CCC(=O)Nc1ccc(F)cc1,15.2 (inactive)
9,COc1cc2c(cc1OC)C1(C)N(CC2)C(C(C)=O)=NN1c1ccc(Cl)cc1 (stereo unspecified),-11.9 (inactive)
10,O=C(Nc1ccc(C(F)(F)F)cc1)C1CCN(c2cnccn2)CC1,-7.16 (inactive)
11,Cc1nn(CC(=O)OCCOc2ccc(Br)cc2)c(C)c1[N+](=O)[O-],-13.8 (inactive)
12,NS(=O)(=O)c1cccc(NC(=O)COc2ncnc3c2cnn3-c2ccccc2)c1,11.2 (inactive)
13,c1ccc2c(c1)Nc1cc3ccccc3cc1S2,14.4 (inactive)
14,CC(C)OC(=O)c1sc2nc(-c3ccccc3)ccc2c1N,6.79 (inactive)
15,COc1ccc(C2CC(c3ccc(Br)cc3)=NN2C(=O)CN2CCCC2)cc1 (stereo unspecified),-0.841 (inactive)
16,COc1ccc(CNC(=O)c2nc(S(=O)(=O)Cc3ccccc3)ncc2Cl)cc1,3.47 (inactive)
17,CCc1nc2ccccc2c(C(=O)OCC(=O)NC(=O)c2cccn2C)c1C,0.218 (inactive)
18,O=C(Nc1ccccc1N1CCOCC1)C1CCCCN1S(=O)(=O)c1ccccc1 (stereo unspecified),-15.6 (inactive)
19,CCOc1ccc(NC(=O)CCc2nnc3ccc(N4CCC(C)CC4)nn23)cc1,5.84 (inactive)
20,Cc1cc(C)cc(NS(=O)(=O)c2c(C(=O)N3CCCCCC3)c(C)n(C)c2C)c1,-5.32 (inactive)
21,COc1ccc(CN(C)C(=O)c2cc(-c3ccc(OC)c(OC)c3)nc3ccccc23)c(OC)c1,-3.82 (inactive)
22,CC1(C(=O)NS(=O)(=O)c2cccc(F)c2)CCN1C(=O)C1(c2ccc(Cl)cc2)CCC1 (stereo unspecified),-2.51 (inactive)
